This passage reports outcome and AC50 results from PubChem BioAssay (EPA / NIEHS).

Values joined by “and” are separate entries in the source; they are usually repeats but may differ in a detail not shown here. Equal values may be shown once. Records with an inconclusive call do not appear. Some structures have more than one record in an assay (separate samples or runs), and their calls can disagree. Active and inactive are the calls of the source. Rule for the calls: active = hit-call score of the fitted dose curve at least 0.9, where 1 is the maximum; inconclusive = response in the unintended direction; inactive = score below 0.9.

Sequence of human CYP19A1, CYP19A1 (gene 1588) (P11511 whole entry, looked up): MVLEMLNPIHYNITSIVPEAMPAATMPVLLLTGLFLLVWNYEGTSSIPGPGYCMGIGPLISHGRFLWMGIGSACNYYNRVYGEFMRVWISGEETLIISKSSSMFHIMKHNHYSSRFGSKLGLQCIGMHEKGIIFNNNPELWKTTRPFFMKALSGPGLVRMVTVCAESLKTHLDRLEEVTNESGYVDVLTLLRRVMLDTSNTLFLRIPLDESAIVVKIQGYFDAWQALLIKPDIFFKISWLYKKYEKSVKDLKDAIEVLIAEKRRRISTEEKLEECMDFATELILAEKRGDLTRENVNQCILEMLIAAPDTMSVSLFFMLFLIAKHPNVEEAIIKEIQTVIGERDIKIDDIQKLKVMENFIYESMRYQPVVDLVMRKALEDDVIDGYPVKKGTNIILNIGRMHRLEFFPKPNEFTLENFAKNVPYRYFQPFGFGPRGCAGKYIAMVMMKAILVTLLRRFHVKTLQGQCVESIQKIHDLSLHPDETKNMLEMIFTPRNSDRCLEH

The target in the test is human CYP19A1, CYP19A1 (gene 1588) (UniProt P11511). The test is described as follows: NVS_ADME_hCYP19A1: NovaScreen (NVS) CYP450-related Enzyme Activity (ADME) Assay for human CYP19A1 (AID 2283098).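 For AC50: potency for inhibitors seen as loss of fluorescent enzyme signal.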 The method, then:
NVS_ADME_hCYP19A1 is a biochemical, single-readout assay that uses extracted gene-proteins in a cell-free assay. Measurements were taken 0.5 hour after chemical dosing in a 384-well plate.NVS_ADME_hCYP19A1 is one of one assay component(s) measured or calculated from the NVS_ADME_hCYP19A1 assay. It is designed to make measurements of enzyme activity, a form of enzyme reporter, as detected with fluorescence intensity signals by Fluorescence technology.Data from the assay component NVS_ADME_hCYP19A1 was analyzed into 1 assay endpoint. This assay endpoint, NVS_ADME_hCYP19A1, was analyzed in the positive analysis fitting direction relative to Acetonitrile as the negative control and baseline of activity. Using a type of enzyme reporter, loss-of-signal activity can be used to understand changes in the enzymatic activity as they relate to the gene CYP19A1. Furthermore, this assay endpoint can be referred to as a primary readout, because this assay has produced multiple assay endpoints where this one serves a enzymatic activity function. To generalize the intended target to other relatable targets, this assay endpoint is annotated to the cyp intended target family, where the subfamily is steroidogenesis-related.
Binding assays used specific radioligands (tritiated, iodinated) with non-radioactive competitive displacement ligands in agonist or antagonist protocols (as indicated) and various reference compounds and inhibitors to titrate specific binding to receptors and transporters. Most enzyme assays (CYPs, kinases, phosphatases, proteases, HDACs) used recombinant protein and specific substrates (fluorescence mostly, some colorimetric and radioactive) and inhibitors, followed by a biochemical separation of substrate and product. All assays for the biochemical HTS were initially run in duplicate at a single concentration (10 uM for CYP450 assays and 25 uM for all others). […] Each assay was run with positive and negative controls, and concurrent controls on every plate. The follow-up (secondary) screen tested active chemical-pairs in concentration series, as well as a few additional assays not tested in the primary screen, some selected negative inactives, and several cases re-run in the concentration series for confirmatory purposes.
`CC(C)(c1ccc(O)cc1)c1ccc(O)cc1`: the result was inactive. With `CC(=O)S[C@@H]1CC2=CC(=O)CC[C@]2(C)[C@H]2CC[C@@]3(C)[C@@H](CC[C@@]34CCC(=O)O4)[C@H]12`, the AC50 was 8.3 µM (active) and the outcome was inactive.

On to `CCCCOCCOCCOCc1cc2c(cc1CCC)OCO2`, for which the call was inactive. On the same count and under the same terms, to `CCCOC(=O)c1ccc(C(=O)OCCC)nc1` belongs “inactive”. Same read-out and setting: to `CC(=O)[C@H]1CC[C@H]2[C@@H]3CCC4=CC(=O)CC[C@]4(C)[C@H]3CC[C@]12C` belongs “inactive”; to `COC(=O)CSc1cc(N=c2sc(=O)n3n2CCCC3)c(F)cc1Cl`, “inactive”. Turning to `CCCN(CCC)C(=O)SCC`, the AC50 was 0.652 µM (active) and the call was inactive.

In the case of `Oc1ccc(C(c2ccc(O)cc2)C(Cl)(Cl)Cl)cc1`, the result was inactive. For the compound `S=C([S-])NCCNC(=S)[S-].[Mn+2]`, the AC50 was 1.11 µM (active). As to `COC(=O)c1ccccc1C(=O)O`, the AC50 is 3.5 µM (active). As for `CCCCC(CC)CN1C(=O)C2C3C=CC(C3)C2C1=O` (stereo not drawn), the outcome was inactive. For the compound `O=C(c1ccccc1)C1CCCCC1`, the call was inactive. For `C[C@]12C[C@H](O)[C@H]3[C@@H](CCC4=CC(=O)CC[C@@]43C)[C@@H]1CC[C@@H]2C(=O)CO`, the result was inactive. For the compound `C=CCOC(Cn1ccnc1)c1ccc(Cl)cc1Cl` (stereo not drawn), the AC50 is 0.628 µM (active).

Turning to `O=C(c1ccc(O)cc1O)c1ccc(O)cc1O`, the AC50 is 5.78 µM (active) and 5.75 µM (active) and 7.34 µM (active). Turning to `S=C(S)NCCNC(=S)S.[Mn+2].[S-]C([S-])=NCCN=C([S-])[S-].[Zn+2]`, the compound was classed as inactive.
